# From PubChem BioAssay
# PostGolgi ctrl: growth of the yeast control strain, post-Golgi counter-screen; inhibition, % at 10 µM; efflux-deficient yeast background strain, growth absorbance A615, 16 h; AID 738; hit rate 5% among 98,000
# PostGolgi yeast: growth inhibition of a yeast mutant, post-Golgi transport screen; post-Golgi transport phenotypic cell assay; inhibition, % at 10 µM; hit rate 0.9% among 98,000;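 note: yeast cells grown in 1536-well plates; yeast grown about 18 h at 30C before absorbance read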
# CYP2C9 inh: blocks human cytochrome P450 2C9; P11712; CYP2C9 Supersomes, luciferin-H conversion, luminescence; inhibition, % at 5 µM; hit rate 20% among 96,000; AID 777;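 active = blocking of liver enzyme CYP2C9 beyond about 50% at 5 µM, limit read from the data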
# Target sequence (P11712 whole entry, looked up): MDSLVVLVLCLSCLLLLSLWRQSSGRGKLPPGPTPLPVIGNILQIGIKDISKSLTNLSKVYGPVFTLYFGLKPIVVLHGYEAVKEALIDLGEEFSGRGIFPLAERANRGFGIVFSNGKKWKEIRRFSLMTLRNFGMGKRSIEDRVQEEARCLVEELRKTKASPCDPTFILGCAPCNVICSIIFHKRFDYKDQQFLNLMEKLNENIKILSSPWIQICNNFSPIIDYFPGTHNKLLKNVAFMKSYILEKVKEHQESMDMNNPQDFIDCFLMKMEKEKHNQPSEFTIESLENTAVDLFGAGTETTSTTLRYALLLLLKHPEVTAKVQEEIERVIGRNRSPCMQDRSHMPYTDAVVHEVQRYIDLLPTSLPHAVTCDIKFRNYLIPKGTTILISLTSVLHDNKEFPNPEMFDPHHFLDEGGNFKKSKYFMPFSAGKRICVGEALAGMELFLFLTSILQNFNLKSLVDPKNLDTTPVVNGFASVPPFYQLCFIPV
# CYP2C19 activ: activators of human cytochrome P450 2C19. P33261. recombinant CYP2C19, luciferin-H EGE luminescence; active compounds read high; 0 = fully inhibited enzyme, 1 = untreated enzyme. activation factor at 5 µM. 96,000 tested, under 10 active;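 active = activation factor of at least 2 at 5 µM in the primary screen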;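 note: 0 = wells with 2.5 mM tranylcypromine and 1 = vehicle-only wells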
# CYP2C9 act: increases human cytochrome P450 2C9 activity; P11712; recombinant CYP2C9, luciferin-H conversion, luminescence; active compounds read high; factor 1 = untreated enzyme, 0 = blocked; activation factor at 5 µM; hit rate 1.4% among 96,000;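 active = activation factor of 2 or more for CYP2C9 at a 5 µM dose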;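 note: 0 = sulfaphenazole-blocked wells and 1 = vehicle-only wells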
# CYP2C19 inh: blocks human cytochrome P450 2C19; inhibition, % at 5 µM; P33261; AID 778; CYP2C19 Supersomes, luciferin-H EGE luminescence, 30 min; hit rate 21% among 96,000;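 active = CYP2C19 inhibition above a set limit at 5 µM in the primary screen, cut at about 50% in these data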;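 note: plate controls were negative control wells for no effect and 2.5 mM tranylcypromine positive control for full effect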
# The depositor's hits bear a star; x = no result given. This is a sample that favours compounds with a hit; in the whole collection about 32% have one here. Cut-off read from the data, not from the text of the source, unless noted: active = inhibition above about 30%; inactive = the rest.
SMILES,PostGolgi ctrl,PostGolgi yeast,CYP2C9 inh,CYP2C19 activ,CYP2C9 act,CYP2C19 inh
Nc1ncnc2nc(SCC(=O)N3CCN(c4ccccc4)CC3)[nH]c12,15,-3,16,0.8,0.8,22
COc1cc(NS(=O)(=O)c2ccc(NC(=O)COc3ccccc3Cl)cc2)nc(OC)n1,3,-15,96*,0.1,0,86*
CC1(C)CC(=O)C2=C(C1)Nc1ncnn1C2c1ccccn1 (stereo not drawn),3,-8,0,1,1,-2
O=C(NCCc1ccccc1)C1CCN(S(=O)(=O)N2CCC3(CC2)OCCO3)CC1,-1,1,30,0.8,0.7,20
Cc1nc(SCC(=O)c2ccc(Cl)s2)c2oc3ccccc3c2n1,9,3,22,0.8,0.8,24
O=C(CSc1nnc(CNC(=O)c2c(F)cccc2Cl)o1)Nc1ccccc1,-2,-6,2,1,1,2
CCOC(=O)C1=C(CSc2nc(C)cc(C)c2C#N)OC(N)=C(C#N)C1c1ccccc1 (stereo not drawn),15,-6,81*,0.3,0.2,75*
COc1cccc(-c2nn(C)c3sc(C(=O)NCc4ccc(C)o4)cc23)c1,19,11,54*,0.8,0.5,23
Cn1nnnc1SCc1cn2cccnc2n1,6,8,-16,1.2,1.2,-16
COC(=O)c1cc2oc(C)cc2n1CC(=O)Nc1cc(C)cc(C)c1,2,-1,4,1.1,1,-11
CC(C)(C)c1nc2ccccc2c2nnc(SCC(=O)NCc3ccco3)n12,19,-4,35,0.7,0.7,30
C=C(C)Cn1c(CCNC(=O)CCC)nc2ccccc21,-5,4,-2,0.6,1,37
O=C(CSc1ccccc1C(=O)NCCCN1CCCC1=O)NCc1ccco1,10,-4,-8,1.1,1.1,-12
Oc1ccc(/C=N/Nc2nccnc2Cl)c(O)c1,-2,17,52*,0.6,0.5,43
CC(CCc1ccco1)NC(=O)Cn1ncc2c1-c1ccccc1OC2 (stereo not drawn),3,2,67*,0.2,0.3,80*
COc1ccc(N2CCN(C(=O)CN(c3cccc(Br)c3)S(C)(=O)=O)CC2)cc1,11,5,-29,0.9,1.3,5
CC(C)(C)C1CCc2c(sc(NC(=O)c3cc(C4CC4)on3)c2C#N)C1 (stereo not drawn),-3,-8,73*,0.9,0.3,9
Cc1sc2nc(CN(Cc3cccs3)C(=O)C3CC3)[nH]c(=O)c2c1C,2,-3,88*,0,0.1,97*
N#CCCN/N=C(/Cc1nc2ccccc2[nH]1)c1ccc(Cl)cc1,15,-5,75*,0,0.2,98*
COc1ccc(OC)c(S(=O)(=O)N2CCC(C(=O)NCCC3=CCCCC3)CC2)c1,0,-4,x,x,x,x
CCn1cc(-c2nnnn2-c2ccc(Cl)cc2)c(=O)c2ccccc21,4,0,-15,0.9,1.1,9
COc1ccc(/C=N/NC(=O)C2CCN(c3ncc(C(F)(F)F)cc3Cl)CC2)cc1,0,21,12,1,0.9,2
O=c1[nH]c(CSc2nnc(COc3ccccc3)n2-c2ccccc2)nc2ccccc12,25,-3,90*,0.1,0.1,85*
Cc1ccc(-c2n[nH]c(=S)n2/N=C/C=C/c2ccccc2[N+](=O)[O-])cc1,4,0,58*,0.7,0.4,27
COc1cc(NC(=O)Cc2ccccc2OC)cc(OC)c1,-5,-3,30,0.5,0.7,51*
SMILES,PostGolgi ctrl,PostGolgi yeast,CYP2C9 inh,CYP2C19 activ,CYP2C9 act,CYP2C19 inh
CC(C)(C)n1nnnc1C(c1cccs1)N1CCN(Cc2ccc3c(c2)OCO3)CC1 (stereo not drawn),4,-3,38,0.5,0.6,53*
O=C(Nc1nc(-c2ccccn2)cs1)c1ccc(Cl)s1,24,37*,5,1,0.9,-2
COc1ccc(-c2nc(-c3cccs3)c(-c3cccs3)[nH]2)cc1OC,38*,17,81*,0.2,0.2,83*
CC1CC(C)CN(S(=O)(=O)c2ccc(C(=O)NCCCn3ccnc3)cc2)C1 (stereo not drawn),8,-5,90*,0.7,0.1,32
CC(=O)N1CCN(c2ccc(NCc3ccc(C)s3)cc2)CC1,13,-1,33,0.8,0.7,22
CCN1CC2=C(OC(N)=C(C#N)C2c2cccs2)/C(=C/c2cccs2)C1 (stereo not drawn),16,5,30,0.8,0.7,20
Cc1ccc(N2C(=O)CC(Sc3nc4ccccc4o3)C2=O)cc1Cl (stereo not drawn),39*,-3,17,0.7,0.8,33
Cn1cnnc1SCC(=O)Nc1ccccc1Sc1ccccc1,x,x,1,0.6,1,39
CCSc1nnc(NC(=O)c2cc(C)on2)s1,33*,1,58*,1,0.4,1
Cc1nc(C)c(NC(=O)N2CCc3ccccc32)cc1NC(=O)N1CCc2ccccc21,-2,-1,77*,0.5,0.2,52*
Cc1nc(CCNS(=O)(=O)c2cccs2)cs1,2,26,-12,0.7,1.1,34
CC(C)C(=O)NCCc1nc2ccccc2n1C,1,1,1,0.8,1,20
Cc1ccccc1C(=O)NC(=S)NCC1CCCO1 (stereo not drawn),29,-14,20,0.7,0.8,32
Cc1ccc(C(=O)Nc2nc(=O)n(C(=O)CC(C)C)s2)cc1,13,0,84*,0.9,0.2,8
CS(=O)(=O)N1CCC(c2noc(-c3ccc(C(F)(F)F)cc3)n2)CC1,6,8,9,0.9,0.9,6
COCCNC(=O)Cc1ccc(Br)cc1,6,3,-7,0.4,1.1,56*
Cc1cccc(N2CCN(S(C)(=O)=O)CC2)c1C,-2,25,16,0.9,0.8,13
O=C(Nc1ccc2c(c1)CCC2)C1CCCN(c2ncccn2)C1 (stereo not drawn),0,-3,10,0.8,0.9,24
CSCCOC(=O)C1=C(C)Nc2ccc(C)cc2S1,-2,-1,61*,0.5,0.4,50
CCC(CC)NC(=O)c1cc2c(C)nn(Cc3ccccc3Cl)c2s1,38*,0,71*,0.6,0.3,39
O=C(O)Cn1cccc1C(=O)c1ccccc1,12,0,x,x,x,x
CC(Nc1c([N+](=O)[O-])c(=O)oc2ccccc12)C(Cl)c1ccccc1 (stereo not drawn),13,6,33,0,0.7,97*
O=C(Nc1cccc(Cl)c1)Nc1ccccc1C(=O)NCc1ccco1,-1,-7,58*,0.9,0.4,14
